PubChem BioAssay (EPA / NIEHS)
Calls of active or inactive are those of the source. How the source made its calls: active means hit-call score of the fitted dose curve at least 0.9, where 1 is the maximum; inactive means score below 0.9.

Read-out: Interleukin-1 alpha (IL1a), IL1A (gene 3552)
Test: BSK_BE3C_IL1a: BioMAP Diversity Plus: BE3C Assay for Interleukin-1 alpha (IL1a) Biomarker Activity (AID 2283016)
Settings: primary human bronchial epithelial cells; actives raise or lower the signal
Protocol: BSK_BE3C is a cell-based, multiplexed-readout assay that uses bronchial epithelial cell, a human lung primary cell, with measurements taken at 24 hours after chemical dosing in a 96-well plate.BSK_BE3C_IL1a is an assay component measured in the BSK_BE3C assay. It measures IL-1a antibody related to regulation of gene expression using ELISA technology.Data from the assay component BSK_BE3C_IL1a was analyzed into 1 assay endpoint. This assay endpoint, BSK_BE3C_IL1a, was analyzed with bidirectional fitting relative to DMSO as the negative control and baseline of activity. Using a type of binding reporter, gain or loss-of-signal activity can be used to understand changes in the signaling as they relate to the gene IL1A. Furthermore, this assay endpoint can be referred to as a primary readout, because this assay has produced multiple assay endpoints where this one serves a signaling function. To generalize the intended target to other relatable targets, this assay endpoint is annotated to the cytokine intended target family, where the subfamily is interleukins.
The levels of cell surface (or secreted, indicated by the prefix "s") biomarker endpoints were measured by ELISA. Overt cytotoxicity to cells in confluent adherent cultures (all systems other than the BT system) was assessed by measuring total protein levels using sulforhodamine B (SRB) staining in parallel cultures at the time of biomarker measurements, indicated as SRB endpoints. For proliferation assays for adherent cell types, individual cell types are cultured at sub-confluence and relative cell numbers quantified by SRB staining at time points optimized for each system (48 h: 3C and CASM3C systems; 72 h: BT and HDF3CGF systems; 96 h: SAg system). SRB was performed by staining cells with 0.1% SRB after fixation with 10% TCA and reading wells at 560 nm.Viability and proliferation of PBMC (T cells) was quantified by Alamar Blue reduction for the SAg and BT systems. For PBMC viability (referred to as PBMC Cytotoxicity within the assay endpoint names), cells were plated (75,000/well in a 96-well plate) and then chemical samples added for 1 h before addition of activators, SEB and TSST-1 (20 ng/mL final concentration each). Cells were incubated for 90 h. Then, Alamar Blue (20 uL/well) (Invitrogen, Cat DAL1100) was added for 6 h, and the plates were read with a fluorescence microplate reader at 546/580 nm (excitation/emission). For PBMC proliferation, cells were plated and activated as above but incubated for only 16 h prior to addition of Alamar Blue. Plates were read after 6 h.

Row | Structure (SMILES) | outcome | AC50
1 | CNC(=O)Oc1cccc2ccccc12 | inactive | –
2 | COCC(=O)N(c1c(C)cccc1C)C(C)C(=O)OC (stereo not given) | inactive | –
3 | N#Cc1c(Cl)cccc1Cl | inactive | –
4 | CC1(C)C(C=C(Cl)Cl)C1C(=O)OC(C#N)c1cccc(Oc2ccccc2)c1 (stereo not given) | inactive | –
5 | O=c1n(Cl)c(=O)n(Cl)c(=O)n1Cl | inactive | –
6 | Clc1cccc(C(Cl)(Cl)Cl)n1 | inactive | –
7 | OC(c1ccc(Cl)cc1)(c1ccc(Cl)cc1)C(Cl)(Cl)Cl | – | 15.1 µM (active)
8 | CSC(=O)c1c(C(F)F)nc(C(F)(F)F)c(C(=O)SC)c1CC(C)C | inactive | –
9 | COC(=O)c1c(C(F)F)nc(C(F)(F)F)c(C2=NCCS2)c1CC(C)C | inactive | –
10 | CCC(C)n1c(=O)[nH]c(C)c(Br)c1=O (stereo not given) | inactive | –
11 | CC(C)N1C(=O)c2ccccc2NS1(=O)=O | inactive | –
12 | CS(=O)(=O)c1ccc(C(=O)C2C(=O)CCCC2=O)c([N+](=O)[O-])c1 | inactive | –
13 | CNC(=O)N(C)c1nnc(C(C)(C)C)s1 | inactive | –
14 | CC1(C)CCC(=Cc2ccc(Cl)cc2)C1(O)Cn1cncn1 (stereo not given) | inactive | –
15 | CCOP(=O)(OCC)Oc1nc(Cl)c(Cl)cc1Cl | inactive | –
16 | N#CN=C1SCCN1Cc1ccc(Cl)nc1 | inactive | –
17 | C=CCOC(=O)C(C)(C)OC(=O)c1cc(-n2c(=O)cc(C(F)(F)F)n(C)c2=O)ccc1Cl | inactive | –
18 | CCCCOCN(C(=O)CCl)c1c(CC)cccc1CC | – | 36.5 µM (active)
19 | COc1cc(OC)nc(NC(=O)NS(=O)(=O)c2ncccc2OCC(F)(F)F)n1 | inactive | –
20 | CCOc1nc(C(Cl)(Cl)Cl)ns1 | inactive | –

Row | Structure (SMILES) | outcome | AC50
21 | Nc1c(Cl)c(Cl)nc(C(=O)O)c1Cl | inactive | –
22 | CCN(CC)C(=O)C(C)Oc1cccc2ccccc12 (stereo not given) | inactive | –
23 | CC(C)(C)C(=O)C(Oc1ccc(Cl)cc1)n1cncn1 (stereo not given) | inactive | –
24 | CCOc1nc(F)cc2nc(S(=O)(=O)Nc3c(Cl)cccc3Cl)nn12 | inactive | –
25 | CCOP(=S)(OCC)Oc1nc(Cl)n(C(C)C)n1 | inactive | –
26 | O=C(O)c1c(Cl)ccc2cc(Cl)cnc12 | inactive | –
27 | Nc1c(Cl)c(F)nc(OCC(=O)O)c1Cl | inactive | –
28 | CCNP(=S)(OC)O/C(C)=C/C(=O)OC(C)C (stereo not given) | inactive | –
29 | COP(=S)(OC)SCn1nnc2ccccc2c1=O | inactive | –
30 | COP(=S)(OC)Oc1ccc([N+](=O)[O-])c(C)c1 | inactive | –
31 | CCSC(=O)N1CCCCCC1 | inactive | –
32 | CC(C)NC(=O)N1CC(=O)N(c2cc(Cl)cc(Cl)c2)C1=O | inactive | –
33 | CCN(CC)c1nc(C)cc(OP(=S)(OC)OC)n1 | inactive | –
34 | COC(=O)NS(=O)(=O)c1ccc(N)cc1 | inactive | –
35 | CCCCC(O)(Cn1cncn1)c1ccc(Cl)cc1Cl (stereo not given) | inactive | –
36 | Cn1c(-c2ccccc2)cc(-c2ccccc2)[n+]1C | inactive | –
37 | CS(=O)(=O)c1cc(C(F)(F)F)ccc1C(=O)c1cnoc1C1CC1 | inactive | –
38 | Cc1nc(N(C)C)nc(OC(=O)N(C)C)c1C | inactive | –
39 | CN/C(=N\[N+](=O)[O-])NCc1cnc(Cl)s1 | inactive | –
40 | Clc1nc(Cl)nc(Nc2ccccc2Cl)n1 | inactive | –
